# Assays:
# [1] = biological target: Sphingosine kinase 1 (Homo sapiens) (UniProt Q9NYA1); conditions: at 1 µM;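 further: mean SPHK1 inhibition value reported from the GSK PKIS kinase panel screen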
# [2] = biological target: T1, Sphingosine kinase 2 (Homo sapiens) (UniProt Q9NRA0); conditions: at 0.1 µM
# T1 sequence (whole entry): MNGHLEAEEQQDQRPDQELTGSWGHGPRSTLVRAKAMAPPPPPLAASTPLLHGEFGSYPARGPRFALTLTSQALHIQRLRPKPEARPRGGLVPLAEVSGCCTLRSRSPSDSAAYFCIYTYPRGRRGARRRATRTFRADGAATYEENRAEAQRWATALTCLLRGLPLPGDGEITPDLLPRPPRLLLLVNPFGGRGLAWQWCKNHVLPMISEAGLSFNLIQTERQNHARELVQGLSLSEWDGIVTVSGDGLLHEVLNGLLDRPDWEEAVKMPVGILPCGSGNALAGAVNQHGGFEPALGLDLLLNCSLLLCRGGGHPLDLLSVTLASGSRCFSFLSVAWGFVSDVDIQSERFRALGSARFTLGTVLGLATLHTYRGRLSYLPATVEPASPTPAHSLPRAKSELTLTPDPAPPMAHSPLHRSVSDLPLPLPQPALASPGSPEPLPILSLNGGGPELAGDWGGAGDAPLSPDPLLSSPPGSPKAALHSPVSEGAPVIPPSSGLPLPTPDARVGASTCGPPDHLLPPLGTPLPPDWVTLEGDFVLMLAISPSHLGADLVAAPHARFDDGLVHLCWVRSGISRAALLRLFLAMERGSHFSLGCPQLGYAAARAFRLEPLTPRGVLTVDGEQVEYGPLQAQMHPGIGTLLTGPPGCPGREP
# [3] = biological target: T1, Sphingosine kinase 2 (Homo sapiens); conditions: at 1 µM
# [4] = biological target: Casein kinase II subunit alpha (Homo sapiens) (UniProt P68400); conditions: at 0.1 µM
# [5] = biological target: Casein kinase II subunit alpha (Homo sapiens) (UniProt P68400); conditions: at 1 µM
# [6] = biological target: T2, Inhibitor of nuclear factor kappa-B kinase subunit alpha (Homo sapiens) (UniProt O15111); conditions: at 0.1 µM
# T2 sequence (whole entry): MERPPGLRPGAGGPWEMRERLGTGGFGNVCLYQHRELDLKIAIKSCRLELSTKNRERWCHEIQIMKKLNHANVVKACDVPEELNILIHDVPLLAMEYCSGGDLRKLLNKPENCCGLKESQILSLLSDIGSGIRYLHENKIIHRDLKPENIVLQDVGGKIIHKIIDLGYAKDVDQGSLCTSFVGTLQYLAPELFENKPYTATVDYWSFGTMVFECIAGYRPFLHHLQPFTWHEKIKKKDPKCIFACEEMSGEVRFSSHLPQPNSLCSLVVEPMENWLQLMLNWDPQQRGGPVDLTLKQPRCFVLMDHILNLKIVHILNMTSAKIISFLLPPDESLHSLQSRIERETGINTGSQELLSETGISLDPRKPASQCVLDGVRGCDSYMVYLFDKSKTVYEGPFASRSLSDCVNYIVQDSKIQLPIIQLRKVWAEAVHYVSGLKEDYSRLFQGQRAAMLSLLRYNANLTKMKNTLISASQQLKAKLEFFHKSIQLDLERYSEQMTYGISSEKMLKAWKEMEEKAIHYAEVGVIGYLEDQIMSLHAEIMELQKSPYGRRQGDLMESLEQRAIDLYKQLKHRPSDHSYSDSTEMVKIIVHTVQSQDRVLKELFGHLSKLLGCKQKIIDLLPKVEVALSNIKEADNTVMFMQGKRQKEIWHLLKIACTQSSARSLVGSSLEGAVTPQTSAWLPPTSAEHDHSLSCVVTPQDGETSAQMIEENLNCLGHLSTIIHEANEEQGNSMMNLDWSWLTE
# [7] = biological target: T2, Inhibitor of nuclear factor kappa-B kinase subunit alpha (Homo sapiens); conditions: at 1 µM
# [8] = biological target: T3, Inhibitor of nuclear factor kappa-B kinase subunit beta (Homo sapiens) (UniProt O14920); conditions: at 0.1 µM
# T3 sequence (whole entry): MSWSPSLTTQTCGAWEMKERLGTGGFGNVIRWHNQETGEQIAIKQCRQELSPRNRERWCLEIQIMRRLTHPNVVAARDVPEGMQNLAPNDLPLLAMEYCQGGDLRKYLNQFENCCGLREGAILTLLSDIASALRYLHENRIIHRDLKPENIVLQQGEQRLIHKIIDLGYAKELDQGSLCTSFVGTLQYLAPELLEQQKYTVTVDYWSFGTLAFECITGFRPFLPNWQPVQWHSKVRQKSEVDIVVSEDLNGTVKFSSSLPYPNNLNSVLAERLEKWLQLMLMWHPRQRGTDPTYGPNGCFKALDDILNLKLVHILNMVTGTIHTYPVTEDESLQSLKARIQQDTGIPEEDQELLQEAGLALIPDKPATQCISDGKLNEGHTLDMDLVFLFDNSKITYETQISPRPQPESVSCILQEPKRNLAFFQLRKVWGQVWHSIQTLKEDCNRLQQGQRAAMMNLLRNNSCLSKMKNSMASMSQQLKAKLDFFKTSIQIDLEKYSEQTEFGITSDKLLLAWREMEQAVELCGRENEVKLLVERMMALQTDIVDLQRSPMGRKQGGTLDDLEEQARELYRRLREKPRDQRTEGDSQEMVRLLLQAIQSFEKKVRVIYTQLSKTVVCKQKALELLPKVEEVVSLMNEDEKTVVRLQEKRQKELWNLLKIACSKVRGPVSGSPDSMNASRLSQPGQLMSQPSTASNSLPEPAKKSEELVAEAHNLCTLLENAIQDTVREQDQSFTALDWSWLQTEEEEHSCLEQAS
# [9] = biological target: T3, Inhibitor of nuclear factor kappa-B kinase subunit beta (Homo sapiens); conditions: at 1 µM
# [10] = biological target: T4, Inhibitor of nuclear factor kappa-B kinase subunit epsilon (Homo sapiens) (UniProt Q14164); conditions: at 0.1 µM
# T4 sequence (whole entry): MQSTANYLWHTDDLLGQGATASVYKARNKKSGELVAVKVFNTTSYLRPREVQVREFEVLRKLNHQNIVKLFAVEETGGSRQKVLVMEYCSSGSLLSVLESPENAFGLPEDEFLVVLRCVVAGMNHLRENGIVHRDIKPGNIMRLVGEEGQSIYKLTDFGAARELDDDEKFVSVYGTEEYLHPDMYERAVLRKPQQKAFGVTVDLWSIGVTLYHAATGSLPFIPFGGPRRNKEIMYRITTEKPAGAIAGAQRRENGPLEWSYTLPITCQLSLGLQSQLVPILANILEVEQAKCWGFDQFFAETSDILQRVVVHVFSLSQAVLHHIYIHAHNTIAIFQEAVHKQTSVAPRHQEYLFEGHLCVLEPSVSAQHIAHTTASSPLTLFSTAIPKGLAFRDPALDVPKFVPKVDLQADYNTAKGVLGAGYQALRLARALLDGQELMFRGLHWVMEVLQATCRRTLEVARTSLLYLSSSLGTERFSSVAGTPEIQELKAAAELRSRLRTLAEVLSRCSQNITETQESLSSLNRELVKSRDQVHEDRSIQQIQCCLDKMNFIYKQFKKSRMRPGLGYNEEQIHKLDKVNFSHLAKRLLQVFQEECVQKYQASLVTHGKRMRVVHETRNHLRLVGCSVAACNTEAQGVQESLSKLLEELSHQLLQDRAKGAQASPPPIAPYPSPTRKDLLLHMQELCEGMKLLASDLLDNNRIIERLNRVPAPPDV
# [11] = biological target: T4, Inhibitor of nuclear factor kappa-B kinase subunit epsilon (Homo sapiens); conditions: at 1 µM
# [12] = biological target: T5, Serine/threonine-protein kinase Nek1 (Homo sapiens) (UniProt Q96PY6); conditions: at 0.1 µM
# T5 sequence (whole entry): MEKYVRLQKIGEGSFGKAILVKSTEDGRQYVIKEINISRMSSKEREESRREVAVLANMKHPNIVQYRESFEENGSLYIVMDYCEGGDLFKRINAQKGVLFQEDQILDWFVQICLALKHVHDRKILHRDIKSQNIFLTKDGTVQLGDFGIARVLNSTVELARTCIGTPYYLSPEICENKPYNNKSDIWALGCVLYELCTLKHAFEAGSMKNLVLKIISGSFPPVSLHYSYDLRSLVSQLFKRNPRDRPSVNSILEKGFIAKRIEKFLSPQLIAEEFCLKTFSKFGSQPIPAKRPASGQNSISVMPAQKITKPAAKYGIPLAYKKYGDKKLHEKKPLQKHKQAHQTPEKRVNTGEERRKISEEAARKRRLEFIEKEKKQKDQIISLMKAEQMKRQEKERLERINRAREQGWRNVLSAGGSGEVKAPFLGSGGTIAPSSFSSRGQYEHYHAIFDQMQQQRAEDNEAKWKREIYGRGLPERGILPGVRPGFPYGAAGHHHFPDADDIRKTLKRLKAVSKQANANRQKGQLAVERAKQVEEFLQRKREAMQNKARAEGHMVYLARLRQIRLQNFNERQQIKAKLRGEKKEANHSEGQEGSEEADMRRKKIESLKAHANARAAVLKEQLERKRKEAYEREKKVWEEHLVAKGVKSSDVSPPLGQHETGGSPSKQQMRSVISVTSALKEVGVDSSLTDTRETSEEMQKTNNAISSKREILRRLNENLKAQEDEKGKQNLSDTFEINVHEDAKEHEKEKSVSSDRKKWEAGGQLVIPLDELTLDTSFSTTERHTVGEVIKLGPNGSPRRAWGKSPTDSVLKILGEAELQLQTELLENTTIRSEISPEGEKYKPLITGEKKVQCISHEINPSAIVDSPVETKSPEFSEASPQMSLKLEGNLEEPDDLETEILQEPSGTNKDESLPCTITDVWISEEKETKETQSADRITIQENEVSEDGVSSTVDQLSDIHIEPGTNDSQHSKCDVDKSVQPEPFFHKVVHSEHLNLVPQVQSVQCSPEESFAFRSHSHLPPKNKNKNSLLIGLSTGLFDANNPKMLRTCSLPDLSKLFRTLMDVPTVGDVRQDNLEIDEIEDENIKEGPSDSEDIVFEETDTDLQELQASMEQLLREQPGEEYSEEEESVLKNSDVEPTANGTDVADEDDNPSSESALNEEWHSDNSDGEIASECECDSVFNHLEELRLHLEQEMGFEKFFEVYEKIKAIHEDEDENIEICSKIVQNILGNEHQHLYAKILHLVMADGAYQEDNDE
# [13] = biological target: T5, Serine/threonine-protein kinase Nek1 (Homo sapiens); conditions: at 1 µM
# [14] = biological target: T6, Serine/threonine-protein kinase Nek2 (Homo sapiens) (UniProt P51955); conditions: at 0.1 µM
# T6 sequence (whole entry): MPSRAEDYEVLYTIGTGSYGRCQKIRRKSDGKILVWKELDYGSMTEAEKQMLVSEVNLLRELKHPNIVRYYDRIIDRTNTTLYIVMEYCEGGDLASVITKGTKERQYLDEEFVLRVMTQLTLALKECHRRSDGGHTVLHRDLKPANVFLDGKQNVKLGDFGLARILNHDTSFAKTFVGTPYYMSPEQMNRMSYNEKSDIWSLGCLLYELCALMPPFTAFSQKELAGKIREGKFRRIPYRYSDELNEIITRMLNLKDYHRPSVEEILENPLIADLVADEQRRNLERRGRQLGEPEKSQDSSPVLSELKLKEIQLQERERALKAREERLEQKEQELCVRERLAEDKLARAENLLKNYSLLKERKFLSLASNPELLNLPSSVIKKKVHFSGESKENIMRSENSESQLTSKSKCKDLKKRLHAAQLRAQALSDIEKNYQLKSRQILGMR
# [15] = biological target: T6, Serine/threonine-protein kinase Nek2 (Homo sapiens); conditions: at 1 µM
# [16] = biological target: Serine/threonine-protein kinase Nek6 (Homo sapiens) (UniProt Q9HC98); conditions: at 0.1 µM
# [17] = biological target: Serine/threonine-protein kinase Nek6 (Homo sapiens) (UniProt Q9HC98); conditions: at 1 µM
# [18] = biological target: Serine/threonine-protein kinase Nek7 (Homo sapiens) (UniProt Q8TDX7); conditions: at 0.1 µM
# [19] = biological target: Serine/threonine-protein kinase Nek7 (Homo sapiens) (UniProt Q8TDX7); conditions: at 1 µM
# [20] = biological target: T7, Serine/threonine-protein kinase Nek9 (Homo sapiens) (UniProt Q8TD19); conditions: at 0.1 µM;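 further: reported value is the mean percent inhibition of NEK9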
# T7 sequence (whole entry): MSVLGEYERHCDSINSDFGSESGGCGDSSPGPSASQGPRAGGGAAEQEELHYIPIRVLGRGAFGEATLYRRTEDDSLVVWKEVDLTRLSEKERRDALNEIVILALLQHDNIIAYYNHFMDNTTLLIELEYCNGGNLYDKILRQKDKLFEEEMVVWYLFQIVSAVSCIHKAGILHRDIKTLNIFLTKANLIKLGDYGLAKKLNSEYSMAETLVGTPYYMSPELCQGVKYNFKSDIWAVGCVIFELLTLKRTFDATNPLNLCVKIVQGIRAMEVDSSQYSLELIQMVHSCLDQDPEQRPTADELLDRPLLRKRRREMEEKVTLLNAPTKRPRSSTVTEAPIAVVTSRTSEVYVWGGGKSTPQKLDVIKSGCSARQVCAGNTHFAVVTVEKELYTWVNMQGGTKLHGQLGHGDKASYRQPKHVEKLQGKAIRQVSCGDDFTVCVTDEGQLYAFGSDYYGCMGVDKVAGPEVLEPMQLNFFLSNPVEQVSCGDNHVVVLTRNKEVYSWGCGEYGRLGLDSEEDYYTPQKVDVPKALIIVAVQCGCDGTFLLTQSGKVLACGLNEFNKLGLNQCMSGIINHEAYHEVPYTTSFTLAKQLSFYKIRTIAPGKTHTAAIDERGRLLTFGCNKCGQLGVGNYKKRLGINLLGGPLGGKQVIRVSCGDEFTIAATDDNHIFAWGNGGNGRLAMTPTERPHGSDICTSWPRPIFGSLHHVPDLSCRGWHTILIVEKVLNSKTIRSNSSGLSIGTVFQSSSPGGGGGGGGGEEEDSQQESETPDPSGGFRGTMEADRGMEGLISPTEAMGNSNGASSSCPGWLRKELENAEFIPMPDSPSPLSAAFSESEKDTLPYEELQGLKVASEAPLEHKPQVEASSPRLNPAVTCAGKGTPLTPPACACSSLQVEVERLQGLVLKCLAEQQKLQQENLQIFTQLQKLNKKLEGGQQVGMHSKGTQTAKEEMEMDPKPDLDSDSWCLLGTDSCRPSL
# Sequence of Casein kinase II subunit alpha (Homo sapiens) (P68400 whole entry, looked up): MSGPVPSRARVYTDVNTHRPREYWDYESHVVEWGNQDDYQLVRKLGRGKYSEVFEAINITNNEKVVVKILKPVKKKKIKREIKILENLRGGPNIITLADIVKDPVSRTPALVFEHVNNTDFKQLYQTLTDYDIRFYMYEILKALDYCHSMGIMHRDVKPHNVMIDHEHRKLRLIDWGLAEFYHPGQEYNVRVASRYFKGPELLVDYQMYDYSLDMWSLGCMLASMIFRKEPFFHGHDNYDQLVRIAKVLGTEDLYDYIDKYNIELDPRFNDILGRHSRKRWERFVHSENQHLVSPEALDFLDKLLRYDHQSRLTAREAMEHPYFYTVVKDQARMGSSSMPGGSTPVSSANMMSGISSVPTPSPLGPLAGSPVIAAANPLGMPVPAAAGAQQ
# Sequence of Serine/threonine-protein kinase Nek7 (Homo sapiens) (Q8TDX7 whole entry, looked up): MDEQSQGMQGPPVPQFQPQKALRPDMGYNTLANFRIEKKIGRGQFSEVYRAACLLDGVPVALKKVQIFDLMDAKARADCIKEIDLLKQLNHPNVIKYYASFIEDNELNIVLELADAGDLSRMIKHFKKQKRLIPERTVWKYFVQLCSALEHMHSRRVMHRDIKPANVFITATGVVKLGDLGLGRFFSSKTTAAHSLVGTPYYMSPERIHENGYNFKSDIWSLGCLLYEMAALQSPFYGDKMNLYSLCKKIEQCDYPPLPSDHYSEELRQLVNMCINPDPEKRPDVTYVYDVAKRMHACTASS
# Sequence of Serine/threonine-protein kinase Nek6 (Homo sapiens) (Q9HC98 whole entry): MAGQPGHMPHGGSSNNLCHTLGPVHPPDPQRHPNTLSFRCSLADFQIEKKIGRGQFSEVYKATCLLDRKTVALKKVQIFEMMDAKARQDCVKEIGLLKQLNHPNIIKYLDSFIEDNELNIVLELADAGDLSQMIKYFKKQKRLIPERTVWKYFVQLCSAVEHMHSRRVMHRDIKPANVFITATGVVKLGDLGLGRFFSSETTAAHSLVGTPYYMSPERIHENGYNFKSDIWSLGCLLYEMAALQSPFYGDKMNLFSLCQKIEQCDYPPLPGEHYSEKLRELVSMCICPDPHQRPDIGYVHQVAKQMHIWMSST
# Sequence of Sphingosine kinase 1 (Homo sapiens) (Q9NYA1 whole entry): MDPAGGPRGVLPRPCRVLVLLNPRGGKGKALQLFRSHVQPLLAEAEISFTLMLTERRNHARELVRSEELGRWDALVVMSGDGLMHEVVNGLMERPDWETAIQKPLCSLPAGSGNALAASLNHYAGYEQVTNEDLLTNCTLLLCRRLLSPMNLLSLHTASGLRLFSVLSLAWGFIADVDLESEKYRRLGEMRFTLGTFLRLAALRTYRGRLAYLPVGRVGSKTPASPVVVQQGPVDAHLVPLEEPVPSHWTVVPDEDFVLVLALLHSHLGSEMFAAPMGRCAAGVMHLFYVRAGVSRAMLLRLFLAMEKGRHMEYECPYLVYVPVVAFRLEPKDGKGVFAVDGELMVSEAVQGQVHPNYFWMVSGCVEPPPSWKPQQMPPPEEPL
SMILES,inhibition [1],inhibition [2],inhibition [3],inhibition [4],inhibition [5],inhibition [6],inhibition [7],inhibition [8],inhibition [9],inhibition [10],inhibition [11],inhibition [12],inhibition [13],inhibition [14],inhibition [15],inhibition [16],inhibition [17],inhibition [18],inhibition [19],inhibition [20]
CCn1c(-c2nonc2N)nc2ccc(F)cc21,0.48%,3.46%,-5.33%,4.71%,8.79%,4%,6.96%,7.24%,8.68%,8.59%,11%,3.29%,4.51%,6.07%,7.52%,5.03%,5.4%,5.72%,3.91%,5.14%
Cc1ccc2c(-c3ccnc(Nc4cccc(C(F)(F)F)c4)n3)c(-c3ccccc3)nn2n1,-0.04%,0%,0%,1.2%,3.98%,1.79%,5.16%,4.63%,8.3%,7.46%,6.22%,3.11%,2.67%,6.28%,3.74%,6.41%,1.67%,0.74%,5.29%,8.93%
